Data taken from PubChem BioAssay (Tox21).
Results filed as inconclusive are left out. The source made the active and inactive calls. Unless noted, calls follow the shape of the dose curve; as a rule, active = well fitted curve in the direction sought with a large enough effect in the repeat runs; inconclusive = weak or mixed curves; inactive = no such curve, though single readings can be large; an effect the other way counts as inactive or inconclusive.

Assays:
[1] = qHTS assay for small molecule agonists of the p53 signaling pathway (AID 651631; calls by dose curve; also: nearly all actives have a fitted effect of over 15% in size)
Method in brief: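 Stably transfected HCT-116 cells (beta-lactamase behind p53 response elements) get compounds after a 5 h settling period; 16 h later at 37 °C, FRET substrate is loaded and fluorescence read after 2 h.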

[2] = qHTS assay for small molecules that induce genotoxicity in human embryonic kidney cells expressing luciferase-tagged ATAD5 (AID 651632); also: nearly all actives have a fitted effect of over 15% in size
Method in brief: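 HEK293T cells carrying a luciferase reporter tagged to ATAD5 were exposed to compound or DMSO vehicle for 16 hr at 37C, 5% CO2. Amplite was added, and after 30 min at room temperature luciferase activity was read as a marker of ATAD5 induction.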

[3] = qHTS assay for small molecule agonists of the p53 signaling pathway - cell viability (AID 651633; calls by dose curve;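 also: p53RE-bla HCT reporter cells with a stable beta-lactamase p53 reporter; series mostly up to about 83 µM; nearly all actives have a fitted effect of over 30% in size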)
Method in brief: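 p53RE-bla cells, seeded at 4,000 per well and rested 5 h at 37 C/5% CO2, received compounds in DMSO for 16 h at 37 C. CellTiter-Glo was then added, and luminescence was read after 30 min at room temperature to gauge cytotoxicity.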

[4] = qHTS assay for small molecules that induce genotoxicity in human embryonic kidney cells expressing luciferase-tagged ATAD5 - cell viability (AID 651634; calls by dose curve; also: nearly all actives have a fitted effect of over 25% in size)
Method in brief: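 HEK293T cells expressing luciferase-tagged ATAD5 were exposed to compound or DMSO for 15.5 hr at 37C, 5% CO2. Viability was then read as live-cell protease activity by CellTiter-Fluor fluorescence after 30 min at 37C.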

[5] = qHTS assay for small molecule disruptors of the mitochondrial membrane potential - cell viability (AID 720634; calls by dose curve;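 also: human HepG2 liver cancer cells; series mostly up to about 83 µM; nearly all actives have a fitted effect of over 20% in size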)
Method in brief: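 HepG2 cells seeded overnight at 37 C, then exposed to compound or DMSO for 1 hr at 37 C, 5% CO2. m-MPI dye added, then CellTiter-Glo for 30 min at room temperature; viability read as ATP luminescence.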

[6] = qHTS assay to test for compound auto fluorescence at 590 nm (red) in HepG2 cells (AID 720674)
Method in brief: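 Rose Bengal sodium served as the red fluorophore standard. HepG2 monolayers (overnight attachment, MEM with 10% FBS) were exposed to test compounds for 1 hr at 37 C and read at Ex 540/Em 590 nm.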

[7] = qHTS assay to test for compound auto fluorescence at 535 nm (green) in HepG2 cells (AID 720675)
[8] = qHTS assay to test for compound auto fluorescence at 460 nm (blue) in HEK293 cells (AID 720678)
Method in brief: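 HEK293, 2,000 cells/well, 10% dialyzed FBS; attach 4-5 hr 37C; pin compound or DMSO; o/n 37C/5% CO2; fluorescence 405/460 nm; triamterene-equivalent units.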

[9] = qHTS assay to test for compound auto fluorescence at 590 nm (red) in HEK293 cells (AID 720679)
Method in brief: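 Intensity at 540nm excitation and 590nm emission is reported as Rose Bengal sodium-equivalent autofluorescence. Measurements followed overnight exposure (37C, 5% CO2) of HEK293 cells, 2,000 per well, to 23 nL compound.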

[10] = qHTS assay to test for compound auto fluorescence at 535 nm (green) in HEK293 cells (AID 720680)
[11] = qHTS assay to test for compound auto fluorescence at 460 nm (blue) in HEK293 cell free culture (AID 720681)
Method in brief: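 Test compounds were pinned into cell-free culture medium (DMEM with 10% FBS) and fluorescence was read directly at Ex/Em 405/460 nm. Signals were expressed as fluorescence equivalents of triamterene, with DMSO vehicle as control.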

[12] = qHTS assay to test for compound auto fluorescence at 535 nm (green) in HEK293 cell free culture (AID 720682)
Method in brief: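 Using fluorescein as calibrant, autofluorescence was quantified at 485/535 nm in cell-free DMEM containing 10% FBS after pintool addition of compound or vehicle.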

[13] = qHTS assay to test for compound auto fluorescence at 590 nm (red) in HEK293 cell free culture (AID 720683)
Method in brief: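 Tox21 10K library compounds were pinned into cell-free DMEM with 10% FBS and fluorescence was read at excitation 540 nm. Activity is expressed as Rose Bengal sodium equivalency.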

[14] = qHTS assay to test for compound auto fluorescence at 590 nm (red) in HepG2 cell free culture (AID 720684)
Method in brief: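 Measured in medium alone (MEM containing 10% FBS) following pintool addition of compound; emission at 590 nm with 540 nm excitation, referenced to Rose Bengal sodium.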

[15] = qHTS assay to test for compound auto fluorescence at 460 nm (blue) in HepG2 cell free culture (AID 720685)
Method in brief: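 Compound (23 nL) or DMSO pinned into cell-free MEM with 10% FBS; blue fluorescence read at 405/460 nm excitation/emission, expressed as auto-fluorescence equivalency to triamterene.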

[16] = qHTS assay to test for compound auto fluorescence at 535 nm (green) in HepG2 cell free culture (AID 720686)
[17] = qHTS assay to test for compound auto fluorescence at 460 nm (blue) in HepG2 cells (AID 720687)
Method in brief: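 Cells (2,000/well in MEM with 10% FBS) attached overnight at 37 C, then were exposed to compound or DMSO for 1 hr at 37 C, 5% CO2. Fluorescence read at Ex/Em 405/460 nm, expressed as triamterene-equivalent signal.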

[18] = target: Glucocorticoid receptor (Homo sapiens) (UniProt P04150); assay: qHTS assay to identify small molecule antagonists of the glucocorticoid receptor (GR) signaling pathway (AID 720692; active = well fitted inhibition curve with a large enough effect in the signal ratio in the repeat runs, not every such curve was filed as active; the % refers to the signal ratio)
Method in brief: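 GR-bla HeLa cells (beta-lactamase reporter under glucocorticoid response element) were pre-plated 4 h at 37 C, treated with compounds plus 5 nM dexamethasone (final) for 18 h, then read by LiveBLAzer B/G FRET fluorescence after 2 h.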

[19] = target: Glucocorticoid receptor (Homo sapiens) (UniProt P04150); assay: qHTS assay to identify small molecule agonists of the glucocorticoid receptor (GR) signaling pathway (AID 720691; active = well fitted activation curve with a large enough effect in the signal ratio in the repeat runs, not every such curve was filed as active; the % refers to the signal ratio)
Method in brief: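 GR-bla HeLa cells (beta-lactamase reporter under glucocorticoid response element) were plated 4 h at 37 C/5% CO2, given compounds in DMSO, and incubated 18 h at 37 C. LiveBLAzer B/G FRET substrate was added for 2 h at room temperature, then fluorescence intensity read.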

[20] = qHTS assay for small molecule disruptors of the mitochondrial membrane potential (AID 720635)
Method in brief: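 HepG2 cells (2,000/well) attached overnight at 37C, then took compound for 1 hr at 37C, 5% CO2. Mito-MPS dye was added for 30 min; fluorescence was read at 490/535 nm (monomers) and 540/590 nm (aggregates).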
% is scaled to controls: 0 for no effect and ±100 for the full control effect.

Glucocorticoid receptor (Homo sapiens), sequence (P04150 whole entry, looked up): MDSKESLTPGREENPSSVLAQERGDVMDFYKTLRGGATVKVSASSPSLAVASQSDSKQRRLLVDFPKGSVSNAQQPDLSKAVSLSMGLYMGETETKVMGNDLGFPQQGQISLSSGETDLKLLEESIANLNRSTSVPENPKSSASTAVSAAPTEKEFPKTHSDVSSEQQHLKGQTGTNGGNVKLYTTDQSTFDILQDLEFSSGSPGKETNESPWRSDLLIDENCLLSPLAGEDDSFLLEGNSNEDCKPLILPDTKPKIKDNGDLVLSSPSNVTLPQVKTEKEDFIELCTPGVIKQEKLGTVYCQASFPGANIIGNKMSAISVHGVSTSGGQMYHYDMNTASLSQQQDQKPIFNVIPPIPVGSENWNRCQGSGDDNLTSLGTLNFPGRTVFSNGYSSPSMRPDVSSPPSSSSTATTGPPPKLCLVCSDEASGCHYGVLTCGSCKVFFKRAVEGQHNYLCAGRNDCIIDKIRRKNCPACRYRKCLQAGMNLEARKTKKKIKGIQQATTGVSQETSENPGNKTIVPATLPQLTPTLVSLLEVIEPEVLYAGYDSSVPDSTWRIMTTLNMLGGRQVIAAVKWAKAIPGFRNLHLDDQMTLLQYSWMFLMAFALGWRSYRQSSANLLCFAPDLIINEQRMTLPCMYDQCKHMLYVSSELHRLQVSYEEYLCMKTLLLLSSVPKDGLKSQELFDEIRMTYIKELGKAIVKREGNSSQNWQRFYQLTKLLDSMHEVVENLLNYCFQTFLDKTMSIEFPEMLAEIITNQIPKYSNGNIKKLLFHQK

CCOC(=O)C1=NOC(c2ccccc2)(c2ccccc2)C1
inactive: Potency [1] | Potency [2] | Potency [3] | Potency [4] | outcome [5] | outcome [6] | outcome [7] | outcome [8] | outcome [9] | outcome [10] | outcome [11] | outcome [12] | outcome [13] | outcome [14] | outcome [15] | outcome [16] | outcome [17] | Potency [18]

CCCCN1C=CN(C)C1
inactive: Potency [1] | Potency [2] | Potency [3] | Potency [4] | outcome [5] | fluorescence, relative to Rose Bengal [6] -0.0028% [at 18.6 µM] | fluorescence, % of fluorescein control [7] -0.0563% [at 18.6 µM] | fluorescence, % of triamterene [8] 0.173% [at 18.6 µM] | fluorescence, % of fluorescent control [9] -0.0345% [at 18.6 µM] | fluorescence, % of fluorescein [10] -0.0653% [at 18.6 µM] | fluorescence, % of fluorescent control [11] -0.116% [at 18.6 µM] | activity change [12] 0.0078% [at 18.6 µM] | fluorescence, % of fluorescent control [13] 0.0298% [at 18.6 µM] | fluorescence, % of Rose Bengal [14] 0.057% [at 18.6 µM] | fluorescence, % of fluorescent control [15] -0.0433% [at 18.6 µM] | fluorescence, % of fluorescein control [16] -0.069% [at 18.6 µM] | fluorescence, % of fluorescent control [17] 0.0295% [at 18.6 µM] | Potency [19] | Potency [18]

C=C(C)C(=O)OCCOCCOCCOCCOC(=O)C(=C)C
inactive: Potency [1] | Potency [2] | Potency [3] | Potency [4] | outcome [5] | outcome [6] | outcome [7] | outcome [8] | outcome [9] | outcome [10] | outcome [11] | outcome [12] | outcome [13] | outcome [14] | outcome [16] | outcome [17]

CC1(C)[C@@H]2CC[C@@]1(C)[C@H](O)C2
inactive: Potency [1] | Potency [2] | Potency [3] | Potency [4] | outcome [5] | outcome [6] | outcome [7] | outcome [8] | outcome [9] | outcome [10] | outcome [11] | outcome [13] | outcome [14] | outcome [15] | outcome [16] | outcome [17] | Potency [19] | Potency [18]

CC(C)CC(C)(N)C#N (configuration not stated)
inactive: Potency [1] | Potency [2] | Potency [3] | Potency [4] | outcome [5] | outcome [6] | outcome [7] | outcome [9] | outcome [10] | outcome [11] | outcome [12] | outcome [13] | outcome [14] | outcome [15] | outcome [16] | outcome [17] | Potency [19]

Cc1cc(C)c(N=Nc2c(O)c(S(=O)(=O)O)cc3cc(S(=O)(=O)O)ccc23)cc1C
inactive: activation [1] -4.32% [at 8.3 µM] | activation [2] 1.99% [at 8.08 µM] | activity change, negative = cytotoxicity [3] 11.3% [at 8.08 µM] | activity, negative = cytotoxicity [4] -13.8% [at 8.08 µM] | activity change, negative = cytotoxicity [5] -3.07% [at 8.08 µM] | fluorescence, relative to Rose Bengal [6] 0.0524% [at 9.17 µM] | fluorescence, % of fluorescein control [7] -0.0414% [at 9.17 µM] | fluorescence, % of fluorescent control [9] -0.166% [at 9.17 µM] | fluorescence, % of fluorescein [10] -0.0092% [at 9.17 µM] | fluorescence, % of fluorescent control [11] -0.0769% [at 9.17 µM] | fluorescence, % of fluorescent control [13] 0.0378% [at 9.17 µM] | fluorescence, % of Rose Bengal [14] 0.0175% [at 9.17 µM] | fluorescence, % of fluorescent control [15] -0.11% [at 9.17 µM] | fluorescence, % of fluorescein control [16] -0.0747% [at 9.17 µM] | fluorescence, % of fluorescent control [17] -0.0207% [at 9.17 µM] | activation [19] -1.47% [at 6.9 µM] | activity change, negative = inhibition [18] 0.597% [at 7.04 µM]

OCCc1ccccn1
inactive: Potency [1] | Potency [2] | Potency [3] | Potency [4] | outcome [5] | outcome [6] | outcome [7] | outcome [8] | outcome [9] | outcome [10] | outcome [11] | outcome [13] | outcome [15] | outcome [16] | outcome [17] | Potency [19]

c1ccc2sc(SN3CCOCC3)nc2c1
inactive: Potency [1] | Potency [2] | Potency [3] | Potency [4] | outcome [5] | outcome [6] | outcome [7] | outcome [8] | outcome [9] | outcome [10] | outcome [11] | outcome [12] | outcome [13] | outcome [14] | outcome [15] | outcome [16] | outcome [17] | Potency [18]

C=CCOCC(O)CO (configuration not stated)
inactive: Potency [1] | Potency [2] | Potency [3] | Potency [4] | outcome [5] | outcome [6] | outcome [7] | outcome [8] | outcome [10] | outcome [11] | outcome [12] | outcome [13] | outcome [15] | outcome [16] | outcome [17] | Potency [19] | Potency [18]

CC(=O)Nc1ccc(OCC(O)CNC(C)C)cc1 (configuration not stated)
inactive: Potency [1] | Potency [2] | Potency [3] | Potency [4] | outcome [5] | outcome [6] | outcome [7] | outcome [8] | outcome [10] | outcome [11] | outcome [12] | outcome [13] | outcome [14] | outcome [15] | outcome [16] | outcome [17] | Potency [19] | Potency [18]

O=C(O)CC(C(=O)O)S(=O)(=O)O (configuration not stated)
inactive: Potency [1] | Potency [2] | Potency [3] | Potency [4] | outcome [5] | outcome [6] | outcome [7] | outcome [9] | outcome [10] | outcome [11] | outcome [12] | outcome [13] | outcome [14] | outcome [15] | outcome [16] | Potency [19] | Potency [18]

CC(C(=O)O)c1cccc(Oc2ccccc2)c1 (configuration not stated)
inactive: Potency [1] | Potency [2] | Potency [3] | Potency [4] | Potency [20] | fluorescence, relative to Rose Bengal [6] -0.601% [at 18.6 µM] | fluorescence, % of fluorescein control [7] 0.0036% [at 18.6 µM] | fluorescence, % of triamterene [8] 0.0483% [at 18.6 µM] | fluorescence, % of fluorescent control [9] -0.0737% [at 18.6 µM] | fluorescence, % of fluorescein [10] 0.0474% [at 18.6 µM] | fluorescence, % of fluorescent control [11] -0.022% [at 18.6 µM] | activity change [12] 0.0987% [at 18.6 µM] | fluorescence, % of fluorescent control [13] -0.0434% [at 18.6 µM] | fluorescence, % of Rose Bengal [14] 0.647% [at 18.6 µM] | fluorescence, % of fluorescent control [15] -0.0014% [at 18.6 µM] | fluorescence, % of fluorescein control [16] 0.0607% [at 18.6 µM] | fluorescence, % of fluorescent control [17] -0.0143% [at 18.6 µM]

CC(C)=CCC/C(C)=C/C#N
inactive: Potency [1] | Potency [2] | Potency [3] | Potency [4] | outcome [5] | outcome [6] | outcome [7] | outcome [8] | outcome [10] | outcome [11] | outcome [12] | outcome [13] | outcome [16] | outcome [17]
